Data taken from PubChem BioAssay AID1159580 (chemical genetic matrix, 2015).
“And” between values parts separate entries of the source, which are not always exact repeats. Identical values can stand only once. In all, about 5,500 compounds went through this assay and about 2,000 (36%) were called active. Not shown: some 18% with an inconclusive outcome. Rule as the data show it: active = normalized growth mostly below about 0.91 (no sharp cut-off); inconclusive = no clear call, values can overlap the other calls; inactive = mostly above about 0.92. This is one part of the list.

Experiment: chemical genetic growth profiling, strain panel (AID 1159580);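 also: tested at 20 µM; growth read once vehicle control cultures reached saturation at 30 °C; 1 = growth at the plate median or of vehicle wells; lower values mean less growth of the strain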
Settings: growth OD

Measured: normalized growth

NC(Cc1ccc(Cl)cc1)C(=O)O (centres undefined)
inactive: S. cerevisiae deletion strains, locus YJR075W, strain HOC1, hits give low values 0.999 and 1.06 | S. cerevisiae deletion strains, locus YKL009W, strain mrt4, hits give low values 1.03 | S. cerevisiae deletion strains, locus YKL068W, hits give low values 0.994 | S. cerevisiae deletion strains, locus YKL085W, strain MDH1 (second series), hits give low values 0.994 | S. cerevisiae deletion strains, locus YKL085W, strain MDH1, hits give low values 0.994 | S. cerevisiae deletion strains, locus YKL160W, strain elf1, hits give low values 0.996 | S. cerevisiae deletion strains, locus YKL190W, strain CNB1, hits give low values 0.991 | S. cerevisiae deletion strains, locus YKR001C, strain vps1, hits give low values 1.02 | S. cerevisiae deletion strains, locus YKR026C, strain gcn3, hits give low values 1 | S. cerevisiae deletion strains, locus YKR091W, strain srl3, hits give low values 0.993 | S. cerevisiae deletion strains, locus YLL001W, strain dnm1, hits give low values 0.984 | S. cerevisiae deletion strains, locus YLL026W, hits give low values 0.999 | S. cerevisiae deletion strains, locus YLL041C, strain sdh2, hits give low values 1 | S. cerevisiae deletion strains, locus YLR027C, strain aat2, hits give low values 0.999 | S. cerevisiae deletion strains, locus YLR039C, strain RIC1, hits give low values 0.994 | S. cerevisiae deletion strains, locus YLR058C, strain SHM2, hits give low values 0.981 | S. cerevisiae deletion strains, locus YLR102C, strain apc9, hits give low values 0.998 | S. cerevisiae deletion strains, locus YLR113W, strain HOG1, hits give low values 0.971 | S. cerevisiae deletion strains, locus YLR221C, strain rsa3, hits give low values 0.996 | S. cerevisiae deletion strains, locus YLR258W, strain gsy2, hits give low values 0.988 | S. cerevisiae deletion strains, locus YLR262C, strain YPT6 (second series), hits give low values 1.02 | S. cerevisiae deletion strains, locus YLR262C, strain YPT6, hits give low values 0.955 | S. cerevisiae deletion strains, locus YLR268W, strain sec22, hits give low values 1 | S. cerevisiae deletion strains, locus YLR320W, strain mms22, hits give low values 0.996 | S. cerevisiae deletion strains, locus YLR330W, strain CHS5, hits give low values 0.992 | S. cerevisiae deletion strains, locus YLR342W, strain FKS1 (second series), hits give low values 1.02 | S. cerevisiae deletion strains, locus YLR342W, strain FKS1, hits give low values 0.999 | S. cerevisiae deletion strains, locus YLR357W, strain rsc2, hits give low values 0.977 | S. cerevisiae deletion strains, locus YLR370C, strain arc18, hits give low values 1 | S. cerevisiae deletion strains, locus YLR371W, strain rom2, hits give low values 0.993 | S. cerevisiae deletion strains, locus YLR384C, strain iki3, hits give low values 0.986 | S. cerevisiae deletion strains, locus YLR418C, strain cdc73, hits give low values 1.04 | S. cerevisiae deletion strains, locus YML016C, strain PPZ1, hits give low values 0.986 | S. cerevisiae deletion strains, locus YML032C, strain rad52, hits give low values 0.983 | S. cerevisiae deletion strains, locus YML120C, strain ndi1, hits give low values 0.993 | S. cerevisiae deletion strains, locus YML124C, strain tub3, hits give low values 0.998 | S. cerevisiae deletion strains, locus YMR058W, strain fet3, hits give low values 1.02 | S. cerevisiae deletion strains, locus YMR078C, strain ctf18, hits give low values 0.992 | S. cerevisiae deletion strains, locus YMR125W, strain sto1, hits give low values 0.993 | S. cerevisiae deletion strains, locus YMR129W, hits give low values 0.995 | S. cerevisiae deletion strains, locus YMR205C, strain PFK2, hits give low values 0.991 | S. cerevisiae deletion strains, locus YMR223W, strain ubp8, hits give low values 1.01 | S. cerevisiae deletion strains, locus YMR231W, strain pep5, hits give low values 0.993 | S. cerevisiae deletion strains, locus YMR263W, strain SAP30, hits give low values 0.991 and 0.983 | S. cerevisiae deletion strains, locus YMR307W, strain GAS1, hits give low values 1.06 | S. cerevisiae deletion strains, locus YNL067W, strain RPL9B, hits give low values 0.986 | S. cerevisiae deletion strains, locus YNL071W, strain lat1, hits give low values 1 | S. cerevisiae deletion strains, locus YNL128W, strain TEP1, hits give low values 0.976 | S. cerevisiae deletion strains, locus YNL153C, strain GIM3, hits give low values 0.983 and 1.07 | S. cerevisiae deletion strains, locus YNL175C, strain NOP13, hits give low values 0.986 | S. cerevisiae deletion strains, locus YNL183C, strain NPR1, hits give low values 0.891 | S. cerevisiae deletion strains, locus YNL209W, strain ssb2, hits give low values 1 | S. cerevisiae deletion strains, locus YNL224C, strain SQS1, hits give low values 1.01 | S. cerevisiae deletion strains, locus YNL233W, strain BNI4, hits give low values 0.991 | S. cerevisiae deletion strains, locus YNL248C, strain rpa49, hits give low values 1.01 | S. cerevisiae deletion strains, locus YNL250W, strain rad50, hits give low values 0.988 | S. cerevisiae deletion strains, locus YNL271C, strain bni1, hits give low values 1 | S. cerevisiae deletion strains, locus YNL298W, strain CLA4, hits give low values 0.985 | S. cerevisiae deletion strains, locus YNL307C, strain MCK1, hits give low values 1.01 | S. cerevisiae deletion strains, locus YNL322C, strain KRE1 (second series), hits give low values 0.983 | S. cerevisiae deletion strains, locus YNL322C, strain KRE1, hits give low values 0.989 | S. cerevisiae deletion strains, locus YNR049C, strain mso1, hits give low values 1 | S. cerevisiae deletion strains, locus YNR052C, strain pop2, hits give low values 0.986 | S. cerevisiae deletion strains, locus YOL006C, strain TOP1, hits give low values 0.991 | S. cerevisiae deletion strains, locus YOL012C, strain htz1 1.95 | S. cerevisiae deletion strains, locus YOL147C, strain pex11, hits give low values 1.01 | S. cerevisiae deletion strains, locus YOR001W, strain rrp6, hits give low values 1 | S. cerevisiae deletion strains, locus YOR061W, strain CKA2, hits give low values 0.97 | S. cerevisiae deletion strains, locus YOR069W, strain VPS5, hits give low values 0.997 | S. cerevisiae deletion strains, locus YOR070C, strain gyp1, hits give low values 0.988 | S. cerevisiae deletion strains, locus YOR080W, strain dia2, hits give low values 0.992 | S. cerevisiae deletion strains, locus YOR083W, strain WHI5, hits give low values 1.02 | S. cerevisiae deletion strains, locus YOR106W, strain vam3, hits give low values 0.987 | S. cerevisiae deletion strains, locus YOR136W, strain idh2, hits give low values 0.995 | S. cerevisiae deletion strains, locus YOR144C, strain elg1, hits give low values 1 | S. cerevisiae deletion strains, locus YOR184W, strain ser1, hits give low values 1 | S. cerevisiae deletion strains, locus YOR231W, strain MKK1, hits give low values 0.991 | S. cerevisiae deletion strains, locus YOR265W, strain rbl2, hits give low values 0.986 | S. cerevisiae deletion strains, locus YOR270C, strain vph1, hits give low values 1.02 | S. cerevisiae deletion strains, locus YOR290C, strain snf2, hits give low values 0.965 | S. cerevisiae deletion strains, locus YOR316C, strain cot1, hits give low values 0.993 | S. cerevisiae deletion strains, locus YPL051W, strain arl3, hits give low values 0.992 | S. cerevisiae deletion strains, locus YPL055C, strain LGE1, hits give low values 0.976 | S. cerevisiae deletion strains, locus YPL078C, strain atp4, hits give low values 1 | S. cerevisiae deletion strains, locus YPL106C, strain sse1, hits give low values 0.97 | S. cerevisiae deletion strains, locus YPL240C, strain hsp82, hits give low values 1 | S. cerevisiae deletion strains, locus YPL241C, strain CIN2, hits give low values 0.995 and 1.01 | S. cerevisiae deletion strains, locus YPL256C, strain CLN2, hits give low values 0.969 | S. cerevisiae deletion strains, locus YPR119W, strain clb2, hits give low values 0.993 | S. cerevisiae deletion strains, locus YPR141C, strain kar3, hits give low values 0.992 | S. cerevisiae deletion strains, locus YPR163C, strain tif3, hits give low values 1 | S. cerevisiae deletion strains, locus YPR167C, strain met16, hits give low values 0.996 | S. cerevisiae deletion strains, strain wtn01, hits give low values 0.99 | S. cerevisiae strains, strain wild type, hits give low values 0.998
